ΔTm data for 26 compounds are collected here from ChEMBL document CHEMBL5308504, “Tm Shift (DSF) assay results for EUbOPEN Chemogenomics Library” (2023).

Common to all, as to conditions: Compound concentration 20.0 uM, Protein concentration 2.0 uM, Result type QC Liability
In experiment [1] the target is Tyrosine-protein kinase ABL1 (Homo sapiens) (UniProt P00519).
In experiment [2] the target is Cyclin-dependent kinase 2 (Homo sapiens) (UniProt P24941).
Experiment [3] has as its target Casein kinase I isoform delta (Homo sapiens) (UniProt P48730).
Experiment [4] deals with Glycogen synthase kinase-3 beta (Homo sapiens) (UniProt P49841).
Glycogen synthase kinase-3 beta (Homo sapiens), sequence (P49841 whole entry, looked up): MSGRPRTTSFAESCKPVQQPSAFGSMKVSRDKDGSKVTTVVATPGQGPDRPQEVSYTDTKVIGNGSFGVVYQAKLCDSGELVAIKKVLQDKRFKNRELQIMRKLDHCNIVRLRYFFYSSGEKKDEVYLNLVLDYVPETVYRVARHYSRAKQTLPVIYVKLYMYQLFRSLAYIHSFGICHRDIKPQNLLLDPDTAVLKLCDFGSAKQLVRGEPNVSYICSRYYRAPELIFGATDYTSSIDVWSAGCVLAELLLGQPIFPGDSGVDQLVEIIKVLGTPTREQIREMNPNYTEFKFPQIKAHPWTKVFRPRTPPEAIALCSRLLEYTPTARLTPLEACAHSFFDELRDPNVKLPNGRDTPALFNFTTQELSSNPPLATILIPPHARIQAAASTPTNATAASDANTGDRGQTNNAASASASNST
The target of experiment [5] is Mitogen-activated protein kinase 1 (Homo sapiens) (UniProt P28482).
Mitogen-activated protein kinase 1 (Homo sapiens), sequence (P28482 whole entry): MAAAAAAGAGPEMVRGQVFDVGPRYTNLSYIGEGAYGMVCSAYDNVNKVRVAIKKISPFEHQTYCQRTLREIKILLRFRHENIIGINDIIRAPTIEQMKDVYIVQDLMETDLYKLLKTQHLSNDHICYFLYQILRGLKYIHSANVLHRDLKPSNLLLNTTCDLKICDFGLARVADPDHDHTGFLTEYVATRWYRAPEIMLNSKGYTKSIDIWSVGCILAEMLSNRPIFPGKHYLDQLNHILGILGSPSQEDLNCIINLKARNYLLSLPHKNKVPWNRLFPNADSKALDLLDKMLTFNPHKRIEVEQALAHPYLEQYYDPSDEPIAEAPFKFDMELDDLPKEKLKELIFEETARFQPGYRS
Experiment [6] deals with T1, Aurora kinase A (Homo sapiens) (UniProt O14965).
T1 sequence (whole entry): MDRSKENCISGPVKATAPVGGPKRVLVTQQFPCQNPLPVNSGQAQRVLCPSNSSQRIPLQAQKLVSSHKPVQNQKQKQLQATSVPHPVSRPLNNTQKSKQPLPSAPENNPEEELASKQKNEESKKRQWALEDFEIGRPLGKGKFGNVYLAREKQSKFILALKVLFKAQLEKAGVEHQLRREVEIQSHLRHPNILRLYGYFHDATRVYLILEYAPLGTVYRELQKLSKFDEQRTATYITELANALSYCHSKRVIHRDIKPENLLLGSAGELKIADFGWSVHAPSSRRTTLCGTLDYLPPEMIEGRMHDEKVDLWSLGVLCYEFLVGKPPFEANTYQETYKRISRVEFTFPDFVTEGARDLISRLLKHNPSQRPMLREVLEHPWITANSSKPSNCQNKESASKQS

Tyrosine-protein kinase ABL1 (Homo sapiens), sequence (P00519 whole entry): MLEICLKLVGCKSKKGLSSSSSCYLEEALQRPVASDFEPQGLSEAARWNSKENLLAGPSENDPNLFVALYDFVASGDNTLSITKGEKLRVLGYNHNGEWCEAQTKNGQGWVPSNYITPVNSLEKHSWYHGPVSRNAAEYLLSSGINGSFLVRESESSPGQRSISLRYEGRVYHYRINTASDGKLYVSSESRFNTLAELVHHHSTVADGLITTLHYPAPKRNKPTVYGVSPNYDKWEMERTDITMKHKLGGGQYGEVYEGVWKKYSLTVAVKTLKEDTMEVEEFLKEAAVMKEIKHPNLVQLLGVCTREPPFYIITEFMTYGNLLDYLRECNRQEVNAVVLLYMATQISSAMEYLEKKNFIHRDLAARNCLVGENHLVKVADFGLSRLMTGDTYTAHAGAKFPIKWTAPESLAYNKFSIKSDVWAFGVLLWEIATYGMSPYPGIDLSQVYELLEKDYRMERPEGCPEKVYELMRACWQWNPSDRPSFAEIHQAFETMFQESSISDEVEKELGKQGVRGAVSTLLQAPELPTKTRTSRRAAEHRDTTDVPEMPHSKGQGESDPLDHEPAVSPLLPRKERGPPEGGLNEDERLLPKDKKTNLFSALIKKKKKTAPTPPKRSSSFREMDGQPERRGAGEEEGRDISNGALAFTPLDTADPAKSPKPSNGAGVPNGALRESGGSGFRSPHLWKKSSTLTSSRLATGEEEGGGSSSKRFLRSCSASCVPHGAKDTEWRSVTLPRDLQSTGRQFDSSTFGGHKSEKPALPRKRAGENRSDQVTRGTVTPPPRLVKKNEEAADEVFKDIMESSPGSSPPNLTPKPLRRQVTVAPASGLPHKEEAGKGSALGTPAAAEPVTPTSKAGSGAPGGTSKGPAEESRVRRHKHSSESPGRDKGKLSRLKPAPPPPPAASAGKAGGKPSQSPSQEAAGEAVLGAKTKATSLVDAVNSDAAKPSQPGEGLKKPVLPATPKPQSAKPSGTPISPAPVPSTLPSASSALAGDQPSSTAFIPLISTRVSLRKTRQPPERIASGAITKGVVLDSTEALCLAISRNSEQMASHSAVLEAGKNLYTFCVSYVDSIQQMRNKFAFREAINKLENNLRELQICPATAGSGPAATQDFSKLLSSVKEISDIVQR
Casein kinase I isoform delta (Homo sapiens), sequence (P48730 whole entry, looked up, canonical isoform): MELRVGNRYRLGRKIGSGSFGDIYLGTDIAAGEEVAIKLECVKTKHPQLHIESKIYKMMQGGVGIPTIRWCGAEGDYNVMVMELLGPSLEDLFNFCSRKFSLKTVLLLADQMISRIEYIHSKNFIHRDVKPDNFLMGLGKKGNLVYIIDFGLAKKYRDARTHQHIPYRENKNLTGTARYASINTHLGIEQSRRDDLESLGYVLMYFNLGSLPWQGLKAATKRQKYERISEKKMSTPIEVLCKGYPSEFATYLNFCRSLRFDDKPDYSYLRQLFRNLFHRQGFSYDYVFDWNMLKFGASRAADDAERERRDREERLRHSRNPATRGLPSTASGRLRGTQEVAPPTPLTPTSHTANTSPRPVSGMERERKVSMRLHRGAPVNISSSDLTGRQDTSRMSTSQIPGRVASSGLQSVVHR

Turning to `CCC(C(=O)Nc1ccc(-c2cc3ccccc3s2)c(C(N)=O)c1)c1nccs1` (stereo unspecified), the ΔTm (usually the shift of the melting midpoint relative to a reference) in experiment [1] worked out at 0.88 °C; in experiment [2] it was 0.25 °C; in experiment [3], 0.47 °C; in experiment [4] it was 0.69 °C; in experiment [5], 0.41 °C; in experiment [6], 0.34 °C.

Take `C[C@H](CCC(=O)O)[C@H]1CC[C@H]2[C@@H]3[C@H](O)C[C@@H]4C[C@H](O)CC[C@]4(C)[C@H]3C[C@H](O)[C@]12C`: the shift in melting temperature (ΔTm) in experiment [1] was 0.17 °C; in experiment [2], 0.08 °C; in experiment [3], 0.33 °C; in experiment [4], -0.66 °C; in experiment [5], 0.4 °C; in experiment [6], -1.53 °C.

Take `COc1cc(O)c(C(CC(=O)N2C[C@H](C)C[C@H](C)C2)c2ccc3c(c2)OCO3)c(OC)c1` (stereo partly specified): the thermal shift (ΔTm) in experiment [1] was 4.29 °C; in experiment [2], 0.29 °C; in experiment [3] it was 0.17 °C; in experiment [4] it was 1 °C; in experiment [5], 0.25 °C; in experiment [6], 0.33 °C.

On to `CN1CCc2cc(Nc3ncc(C(F)(F)F)c(NCc4cc[nH]n4)n3)ccc2C1`, for which the ΔTm was 5.79 °C in experiment [1]; 7.99 °C in experiment [2]; 2.14 °C in experiment [3]; 6.33 °C in experiment [4]; 1.88 °C in experiment [5]; 11.3 °C in experiment [6].

For `CCNC1=N[C@@H]2[C@@H](O)[C@H](O)[C@@H](CO)O[C@@H]2S1`, the ΔTm in experiment [1] is 0.07 °C; in experiment [2], 0.73 °C; in experiment [3], 0.01 °C; in experiment [4], -0.6 °C; in experiment [5], 0.28 °C; in experiment [6], -0.73 °C.

As for `O=C(O)CCCCN(CCc1cc(F)ccc1OCc1ccc(-c2ccc(C(F)(F)F)cc2)cc1)Cc1ccc(C(=O)O)cc1`, the thermal shift (ΔTm) is 0.64 °C in experiment [1]; -0.19 °C in experiment [2]; 0.21 °C in experiment [3]; -1.11 °C in experiment [4]; -0.69 °C in experiment [5]; 0.32 °C in experiment [6].

On to `CN(C)C/C=C/C(=O)Nc1cc2c(Nc3ccc(F)c(Cl)c3)ncnc2cc1OC[C@@H]1CCCO1`, for which the ΔTm was 6.89 °C in experiment [1]; -0.1 °C in experiment [2]; 1.15 °C in experiment [3]; 2.63 °C in experiment [4]; -1.79 °C in experiment [5]; 1.39 °C in experiment [6].

For the compound `C[C@H](CCOc1cccc(CC(=O)O)c1)N(Cc1cccc(C(F)(F)F)c1Cl)CC(c1ccccc1)c1ccccc1`, the ΔTm in experiment [1] is 0.51 °C; in experiment [2], 1.5 °C; in experiment [3], 0.57 °C; in experiment [4], -1.07 °C; in experiment [5], 0.41 °C; in experiment [6], -2.31 °C.

`CN(C(=O)c1ccccc1)c1ccc2c(c1)[nH]/c(=N\C(=O)c1ccc(Br)s1)n2CCC(N)=O`: the ΔTm in experiment [1] was 3.94 °C; in experiment [2], 0.69 °C; in experiment [3], 6.56 °C; in experiment [4], 0.89 °C; in experiment [5], 0.41 °C; in experiment [6], 3.75 °C.

Take `CNC(=O)c1nnc(NC(=O)C2CC2)cc1Nc1cccc(-c2ncn(C)n2)c1OC`: the shift in melting temperature (ΔTm) was 3.38 °C in experiment [1]; 0.57 °C in experiment [2]; 0.11 °C in experiment [3]; 5.87 °C in experiment [4]; 0.36 °C in experiment [5]; 0.41 °C in experiment [6].

With `C[C@H](CCC(=O)O)[C@H]1CC[C@H]2[C@@H]3CC[C@@H]4C[C@H](O)CC[C@]4(C)[C@H]3C[C@H](O)[C@]12C`, the ΔTm in experiment [1] was -0.07 °C; in experiment [2], 0.15 °C; in experiment [3], 0.54 °C; in experiment [4], -0.7 °C; in experiment [5], 0.2 °C; in experiment [6] it was -0.62 °C.

Turning to `O=C(O)Cc1ccc(CCNS(=O)(=O)c2ccc(Cl)cc2)cc1`, the shift in melting temperature (ΔTm) in experiment [1] is 0.25 °C; in experiment [2], 0.43 °C; in experiment [3] it was 0.01 °C; in experiment [4], 0.95 °C; in experiment [5] it was -0.52 °C; in experiment [6], -0.24 °C.

Turning to `Cc1cc(OC2CCS(=O)(=O)CC2)cc(C)c1-c1cccc(COc2ccc(CCC(=O)O)c(F)c2)c1`, the shift in melting temperature (ΔTm) in experiment [1] is -0.51 °C; in experiment [2], -2.34 °C; in experiment [3], 0.59 °C; in experiment [4], -4.55 °C; in experiment [5], -0.4 °C; in experiment [6], -1.9 °C.

Turning to `CC[C@@H](Nc1c(C#N)c(-c2ccc(-c3cccc(C)c3F)cc2)nc2cnccc12)C(=O)O`, the ΔTm in experiment [1] is 1.07 °C; in experiment [2], -0.82 °C; in experiment [3], -0.63 °C; in experiment [4] it was 0.06 °C; in experiment [5] it was -0.07 °C; in experiment [6], 5.1 °C.

With `CCCS(=O)(=O)Nc1ccc(F)c(Nc2ncnc3cnc(-n4cnc(C)c4)nc23)c1F`, the shift in melting temperature (ΔTm) was 1.19 °C in experiment [1]; 1.1 °C in experiment [2]; 0.17 °C in experiment [3]; 0.89 °C in experiment [4]; 0.39 °C in experiment [5]; -0.24 °C in experiment [6].

Take `CCc1nc(C2CCC2)n2nc(-c3ccccc3)[nH]c(=O)c12`: the shift in melting temperature (ΔTm) in experiment [1] amounted to 0.18 °C; in experiment [2], 1.98 °C; in experiment [3], 0.4 °C; in experiment [4], 1.45 °C; in experiment [5], 0.11 °C; in experiment [6], 1.13 °C.

With `CCOC(=O)/N=C(\N)c1ccc(OCc2cccc(COc3ccc(C(C)(C)c4ccc(OC(=O)OCC)cc4)cc3)c2)cc1`, the ΔTm in experiment [1] was 0.03 °C; in experiment [2], -3.47 °C; in experiment [3] it was -11.2 °C; in experiment [4], -4.21 °C; in experiment [5] it was -11.6 °C; in experiment [6], -7.28 °C.

Consider `c1ccc2c(c1)SCc1c-2[nH]c2ccccc12`, for which the ΔTm is -6.18 °C in experiment [1]; -4.12 °C in experiment [2]; -0.03 °C in experiment [3]; 1.83 °C in experiment [4]; 0.46 °C in experiment [5]; -4.16 °C in experiment [6].

In the case of `C=C1/C(=C\C=C2/CCC[C@]3(C)[C@@H]([C@H](C)CCCC(C)(C)O)CC[C@@H]23)C[C@@H](O)C[C@@H]1O`, the shift in melting temperature (ΔTm) in experiment [1] is -0.27 °C; in experiment [2] it was -4.7 °C; in experiment [3], 0 °C; in experiment [4], -6.39 °C; in experiment [5], -0.74 °C; in experiment [6], -10 °C.

Consider `COc1ccc(-c2c(-c3ccccc3)oc3ncnc(O[C@H](C)CCCCC(=O)O)c23)cc1`, for which the thermal shift (ΔTm) is -0.07 °C in experiment [1]; -2.59 °C in experiment [2]; -0.84 °C in experiment [3]; -2 °C in experiment [4]; -3.65 °C in experiment [5]; 5.26 °C in experiment [6].

Regarding `CC(C)(C)OC(=O)CN1C(=O)c2c(OCC(=O)O)cccc2Oc2ccc(C(F)(F)F)cc21`, the shift in melting temperature (ΔTm) in experiment [1] is 0.48 °C; in experiment [2], 0.55 °C; in experiment [3], 0.4 °C; in experiment [4] it was 1.17 °C; in experiment [5] it was 0.51 °C; in experiment [6], -0.28 °C.

`O=C1CCCN1CCNc1nc(Nc2ccc(Cl)c(Cl)c2)ncc1C(F)(F)F`: the ΔTm in experiment [1] stood at 4.3 °C; in experiment [2] it was 5.26 °C; in experiment [3], 0.96 °C; in experiment [4], 3.17 °C; in experiment [5] it was 4.18 °C; in experiment [6], 11.2 °C.

On to `COc1cc(C(=O)O)ncc1C#Cc1ccccc1NS(=O)(=O)c1cccc2c(N(C)C)ccnc12`, for which the ΔTm is 0.14 °C in experiment [1]; -0.3 °C in experiment [2]; 0.08 °C in experiment [3]; -0.76 °C in experiment [4]; 0.42 °C in experiment [5]; 0.72 °C in experiment [6].

On to `CNC(=O)c1cc(C(=O)N[C@H]2[C@@H]3COC[C@@H]32)cc2c1O[C@H](CF)[C@H]2c1ccccc1`, for which the ΔTm is 0.27 °C in experiment [1]; 0.34 °C in experiment [2]; 0.02 °C in experiment [3]; -0.78 °C in experiment [4]; 0.3 °C in experiment [5]; 0.31 °C in experiment [6].

For `Nc1nccc(-c2c(-c3ccc(F)cc3)ncn2C2CCN(Cc3ccon3)CC2)n1`, the ΔTm was 0.7 °C in experiment [1]; 0.23 °C in experiment [2]; 10.1 °C in experiment [3]; 6.87 °C in experiment [4]; 0.36 °C in experiment [5]; -0.88 °C in experiment [6].

Consider `COc1ccc(-c2cc3c(C)nc(N)nc3n([C@H]3CC[C@H](OCCO)CC3)c2=O)cn1`, for which the thermal shift (ΔTm) in experiment [1] is 0.46 °C; in experiment [2] it was 0 °C; in experiment [3], -0.16 °C; in experiment [4], -0.85 °C; in experiment [5] it was 0.38 °C; in experiment [6], -0.59 °C.
